Data on 14 compounds can be found in PubChem BioAssay (Tox21).

A short description of experiment [1]: qHTS assay to identify small molecule antagonists of the thyroid receptor (TR) signaling pathway - cell viability counter screen (AID 743064). Note: nearly all actives have a fitted effect of over 50% in size. Note: potency is the fitted concentration of half-maximal effect. A digest of the protocol:
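In-well cytotoxicity read by CellTiter-Fluor (30 min, 37 C) following 23.5 h exposure of GH3 cells bearing a TRE-luciferase sensor. Compounds were added alongside 1 nM (final) T3 to drive TR transactivation.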

A short description of experiment [2]: qHTS assay to identify small molecule antagonists of the thyroid receptor (TR) signaling pathway (AID 743065). Note: nearly all actives have a fitted effect of over 55% in size. Note: potency is the fitted concentration of half-maximal effect. A digest of the protocol:
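Antagonism measured as loss of luciferase signal in GH3 cells stably carrying a TRE-luciferase reporter, co-treated with compound and T3 (1 nM final) for 23.5 h at 37 C. Viability was read in the same well by CellTiter-Fluor.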
(In qHTS, concentration-response curves come from the screen itself.)

Experiment [3] has as its system thyroid hormone receptor (rat, GH3 cells). Kind of experiment: qHTS assay to identify small molecule agonists of the thyroid receptor (TR) signaling pathway (AID 743066; calls by dose curve).
Experiment [4] is described as follows: qHTS assay to identify small molecule antagonists of the estrogen receptor alpha (ER-alpha) signaling pathway - cell viability counter screen (AID 743074; calls by dose curve;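 note: HEK293 cells carrying ER-alpha-UAS-bla reporter stimulated with 17beta-estradiol; nearly all actives have a fitted effect of over 45% in size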).
Experiment [5] is described as follows: qHTS assay to identify small molecule antagonists of the estrogen receptor alpha (ER-alpha) signaling pathway using the BG1 cell line - cell viability counter screen (AID 743081).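 Note: compound given together with 17beta-estradiol as the ER stimulus; nearly all actives have a fitted effect of over 45% in size.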 Note: potency is the fitted concentration of half-maximal effect.
Experiment [6] concerns the target Aromatase (Homo sapiens) (UniProt P11511). Kind of experiment: qHTS assay to identify aromatase inhibitors (AID 743083). Note: series mostly up to about 70 µM; nearly all actives have a fitted effect of over 55% in size.
Experiment [7] can be described thus: qHTS assay to identify aromatase inhibitors - cell viability counter screen (AID 743084).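 Note: cells stimulated with testosterone during compound exposure; nearly all actives have a fitted effect of over 55% in size.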 Note: potency is the fitted concentration of half-maximal effect.
For experiment [8], the target named is Aryl hydrocarbon receptor (Homo sapiens) (UniProt P35869). Kind of experiment: qHTS assay to identify small molecule that activate the aryl hydrocarbon receptor (AhR) signaling pathway (AID 743085).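 For activation: HG2L7.5c1 human HepG2 liver cells with stably integrated DRE-driven firefly reporter; series mostly up to about 70 µM.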 Note: nearly all actives have a fitted effect of over 15% in size. Note: potency is the fitted concentration of half-maximal effect. A digest of the protocol: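 Luminescence (ONE-Glo) from a dioxin-responsive-element luciferase reporter in HG2L7.5c1 HepG2 cells after 24 hr compound exposure at 37C; viability measured by CellTiter-Fluor fluorescence beforehand.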

Experiment [9] in a line: qHTS assay for small molecule agonists of the antioxidant response element (ARE) signaling pathway (AID 743202; active = well fitted activation curve with a large enough effect in the signal ratio in the repeat runs, not every such curve was filed as active; the % refers to the signal ratio; note: potency is the fitted concentration of half-maximal effect). In short, it runs like this: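 Quantitative high-throughput format in HepG2 cells bearing an integrated ARE-beta-lactamase reporter. Compound exposure lasted 16 h at 37 C, and fluorescence was read 2 h after adding LiveBLAzer B/G substrate at room temperature.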

Experiment [10] is described as follows: qHTS assay for small molecule agonists of the antioxidant response element (ARE) signaling pathway - cell viability counter screen (AID 743203; calls by dose curve; note: nearly all actives have a fitted effect of over 55% in size). In short, it runs like this:
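HepG2 cells carrying ARE-driven beta-lactamase; 2,000 cells/well; 5 hrs plating; compound pinned from DMSO; 16 hrs 37C/5% CO2; CellTiter-Glo added; 30 min RT; luminescence.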

Experiment [11] in a line: qHTS assay for small molecule activators of the heat shock response signaling pathway (AID 743210; active = well fitted activation curve with a large enough effect in the signal ratio in the repeat runs, with a control signal flat, not every such curve was filed as active; the % refers to the signal ratio; note: potency is the fitted concentration of half-maximal effect;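 for activation: HeLa cells with beta-lactamase reporter driven by heat shock elements; series mostly up to about 63 µM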). In short, it runs like this:
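HeLa HSE-bla cells, overnight plating; cpd in DMSO 5 h, 37 C; LiveBLAzer B/G FRET substrate 2.5 h RT; fluorescence intensity read.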

The target of experiment [12] is Estrogen receptor (Homo sapiens) (UniProt P03372). The experiment in a line: qHTS assay to identify small molecule antagonists of the estrogen receptor alpha (ER-alpha) signaling pathway (AID 743069; active = well fitted curve in the direction sought with a large enough effect in the signal ratio in the repeat runs, not every such curve was filed as active; the % refers to the signal ratio). In short, it runs like this: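 ER-alpha-UAS-bla GripTite HEK293 line; 2% charcoal-stripped FBS overnight; plated, 4 hr 37C/5% CO2; cpd in DMSO + 17beta-estradiol, 18 hr 37C; LiveBLAzer B/G FRET substrate 2 hr RT; fluorescence intensity.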

Experiment [13] has the same target. The experiment in a line: qHTS assay to identify small molecule agonists of the estrogen receptor alpha (ER-alpha) signaling pathway (AID 743075; calls by dose curve;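 note: HEK293 GripTite cells with ER-alpha and UAS-driven beta-lactamase reporter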).
Experiment [14] has the same target. Kind of experiment: qHTS assay to identify small molecule agonists of the estrogen receptor alpha (ER-alpha) signaling pathway using the BG1 cell line (AID 743079). Note: nearly all actives have a fitted effect of over 20% in size.
Experiment [15] is described as follows: qHTS assay to identify small molecule antagonists of the estrogen receptor alpha (ER-alpha) signaling pathway using the BG1 cell line (AID 743080; calls by dose curve;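 note: BG1 cells stimulated with 17beta-estradiol alongside compound; series mostly up to about 70 µM; nearly all actives have a fitted effect of over 25% in size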). In short, it runs like this:
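After 5 days in phenol-red-free 10% charcoal-stripped FBS medium, BG1-Luc-4E2 cells were seeded, left 24 h at 37 C, co-treated with compounds and 17beta-estradiol for 21.5 h, then assayed for viability and luciferase.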

Experiment [16] in a line: qHTS assay to identify small molecule that activate the aryl hydrocarbon receptor (AhR) signaling pathway - cell viability counter screen (AID 743086). Note: series mostly up to about 70 µM; nearly all actives have a fitted effect of over 45% in size. In short, it runs like this: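 Cytotoxicity counter screen: CellTiter-Fluor signal (30 min, 37 C) in 4000 HepG2 cells/well carrying the DRE-luciferase reporter, following 24 h compound exposure at 37 C.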
Experiment [17] in a line: qHTS assay for small molecule activators of the heat shock response signaling pathway - cell viability counter screen (AID 743209). Note: nearly all actives have a fitted effect of over 50% in size. In short, it runs like this: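 Luminescence from CellTiter-Glo, added after the beta-lactamase FRET read, gave the viability signal. Cells were HSE-bla HeLa treated with DMSO-dissolved compounds for 5 h at 37 C following overnight plating.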

For experiment [18], the target named is Peroxisome proliferator-activated receptor gamma (Homo sapiens) (UniProt P37231). The experiment in a line: qHTS assay to identify small molecule agonists of the peroxisome proliferator-activated receptor gamma (PPARg) signaling pathway (AID 743094; active = well fitted activation curve with a large enough effect in the signal ratio in the repeat runs, not every such curve was filed as active; the % refers to the signal ratio). A digest of the protocol: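 Beta-lactamase FRET fluorescence was the read-out after a 1 h room-temperature substrate step, following 17 h compound treatment at 37C of HEK293H cells expressing a UAS-driven bla reporter responsive to PPARg.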

A short description of experiment [19]: qHTS assay to identify small molecule antagonists of the peroxisome proliferator-activated receptor gamma (PPARg) signaling pathway - cell viability counter screen (AID 743194). Note: nearly all actives have a fitted effect of over 55% in size. A digest of the protocol: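 Viability was measured as CellTiter-Glo luminescence in GeneBLAzer PPARg UAS-bla HEK293H cells. These cells had been exposed 17 h at 37 C to compounds together with rosiglitazone at 50 nM final, with the beta-lactamase readout taken in the same wells.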

For experiment [20], the target named is Peroxisome proliferator-activated receptor gamma (Homo sapiens) (UniProt P37231). Kind of experiment: qHTS assay to identify small molecule antagonists of the peroxisome proliferator-activated receptor gamma (PPARg) signaling pathway (AID 743191; calls by dose curve; note: series mostly up to about 63 µM; nearly all actives have a fitted effect of over 30% in size). A digest of the protocol: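 Beta-lactamase reporter under UAS control in HEK293H PPARg-bla cells; compound treatment 17 h at 37C. Read-out: fluorescence intensity after 1 h room-temperature incubation with LiveBLAzer B/G FRET substrate.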

Several values for one entry are separate records, joined by “and”; a condition that tells them apart may be missing. Equal entries are not always repeated. Results filed as inconclusive are left out. Activity calls are given as the source filed them. Unless noted, calls come from the whole dose curve; as a rule, active = well fitted curve in the direction sought with a large enough effect in the repeat runs; inconclusive = weak or mixed curves; inactive = no such curve, though single readings can be large; an effect the other way counts as inactive or inconclusive.

Sequence of Aryl hydrocarbon receptor (Homo sapiens) (P35869 whole entry, looked up): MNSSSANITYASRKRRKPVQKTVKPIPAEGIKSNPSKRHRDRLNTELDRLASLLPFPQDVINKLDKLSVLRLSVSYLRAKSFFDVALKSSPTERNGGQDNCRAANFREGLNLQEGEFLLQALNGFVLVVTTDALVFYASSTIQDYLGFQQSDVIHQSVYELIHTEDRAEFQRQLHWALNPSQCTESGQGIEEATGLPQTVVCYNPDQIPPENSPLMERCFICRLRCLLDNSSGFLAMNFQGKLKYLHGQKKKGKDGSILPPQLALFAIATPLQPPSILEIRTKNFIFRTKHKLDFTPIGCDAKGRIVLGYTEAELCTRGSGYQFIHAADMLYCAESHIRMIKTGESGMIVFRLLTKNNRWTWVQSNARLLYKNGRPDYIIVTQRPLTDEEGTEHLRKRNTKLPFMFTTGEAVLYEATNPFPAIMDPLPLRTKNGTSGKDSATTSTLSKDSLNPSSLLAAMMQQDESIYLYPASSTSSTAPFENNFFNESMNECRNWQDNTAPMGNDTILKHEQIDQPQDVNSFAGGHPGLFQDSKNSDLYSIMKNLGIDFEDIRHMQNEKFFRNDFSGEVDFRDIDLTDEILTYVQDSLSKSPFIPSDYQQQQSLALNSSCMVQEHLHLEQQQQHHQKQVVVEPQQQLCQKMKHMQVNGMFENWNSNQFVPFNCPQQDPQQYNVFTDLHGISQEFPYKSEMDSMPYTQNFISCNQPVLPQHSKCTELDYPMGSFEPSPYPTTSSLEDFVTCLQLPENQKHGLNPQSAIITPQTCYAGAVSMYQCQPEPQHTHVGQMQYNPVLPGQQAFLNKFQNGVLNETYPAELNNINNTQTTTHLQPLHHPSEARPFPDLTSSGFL
Sequence of Peroxisome proliferator-activated receptor gamma (Homo sapiens) (P37231 whole entry, looked up): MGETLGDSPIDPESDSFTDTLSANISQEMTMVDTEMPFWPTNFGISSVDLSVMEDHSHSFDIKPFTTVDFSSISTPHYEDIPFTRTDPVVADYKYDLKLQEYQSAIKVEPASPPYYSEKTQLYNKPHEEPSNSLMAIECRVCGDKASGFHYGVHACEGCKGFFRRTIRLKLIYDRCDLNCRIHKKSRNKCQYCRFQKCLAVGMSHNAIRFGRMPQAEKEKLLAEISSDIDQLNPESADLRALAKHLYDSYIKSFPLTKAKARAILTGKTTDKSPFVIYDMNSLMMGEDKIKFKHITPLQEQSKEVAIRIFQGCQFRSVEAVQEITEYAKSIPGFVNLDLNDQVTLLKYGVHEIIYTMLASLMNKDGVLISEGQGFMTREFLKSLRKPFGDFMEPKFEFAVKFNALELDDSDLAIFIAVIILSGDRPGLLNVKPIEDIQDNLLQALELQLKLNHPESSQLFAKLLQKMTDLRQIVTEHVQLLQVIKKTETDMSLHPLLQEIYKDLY
Sequence of Aromatase (Homo sapiens) (P11511 whole entry, looked up): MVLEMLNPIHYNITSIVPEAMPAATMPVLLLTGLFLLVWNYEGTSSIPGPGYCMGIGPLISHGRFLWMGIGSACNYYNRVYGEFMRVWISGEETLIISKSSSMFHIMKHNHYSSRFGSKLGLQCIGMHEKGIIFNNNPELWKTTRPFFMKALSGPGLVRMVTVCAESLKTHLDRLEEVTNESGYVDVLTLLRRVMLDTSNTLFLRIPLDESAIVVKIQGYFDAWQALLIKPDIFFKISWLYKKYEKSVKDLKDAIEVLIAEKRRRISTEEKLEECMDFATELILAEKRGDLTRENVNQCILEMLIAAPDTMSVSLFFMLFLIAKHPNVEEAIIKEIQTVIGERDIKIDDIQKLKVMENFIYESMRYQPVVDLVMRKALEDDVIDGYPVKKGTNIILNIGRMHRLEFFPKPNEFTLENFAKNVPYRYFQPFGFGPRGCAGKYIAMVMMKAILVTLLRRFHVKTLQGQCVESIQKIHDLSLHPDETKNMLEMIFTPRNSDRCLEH
Sequence of Estrogen receptor (Homo sapiens) (P03372 whole entry, looked up): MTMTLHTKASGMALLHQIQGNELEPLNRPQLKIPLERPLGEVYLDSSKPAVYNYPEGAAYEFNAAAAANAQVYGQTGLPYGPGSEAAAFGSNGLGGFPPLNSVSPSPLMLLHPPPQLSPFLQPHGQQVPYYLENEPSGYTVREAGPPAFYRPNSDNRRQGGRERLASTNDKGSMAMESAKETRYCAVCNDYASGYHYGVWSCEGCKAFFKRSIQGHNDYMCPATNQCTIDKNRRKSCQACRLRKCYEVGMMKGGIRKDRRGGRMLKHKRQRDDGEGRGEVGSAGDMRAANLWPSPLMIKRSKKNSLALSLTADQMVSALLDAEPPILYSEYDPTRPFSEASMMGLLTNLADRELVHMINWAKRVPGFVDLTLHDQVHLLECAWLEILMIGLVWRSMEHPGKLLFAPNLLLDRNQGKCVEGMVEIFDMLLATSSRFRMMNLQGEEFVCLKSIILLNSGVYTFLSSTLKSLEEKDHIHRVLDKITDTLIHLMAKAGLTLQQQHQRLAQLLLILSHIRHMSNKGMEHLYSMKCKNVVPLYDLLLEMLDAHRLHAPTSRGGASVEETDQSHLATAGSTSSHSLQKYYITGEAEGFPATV

For the compound `COCCCOc1ccnc(CS(=O)c2nc3ccccc3[nH]2)c1C` (stereo unspecified), the Potency result in experiment [1], in experiment [3], in [5], in experiment [6], in experiment [7] and in experiment [11] was “inactive” in each case. In addition, the Potency was 48.4 µM (active) in experiment [2]; 9.44 µM (active) and 3.05 µM (active) in experiment [8]; 6.09 µM (active) in experiment [9]. Moreover, the result in experiment [4] and in experiment [10] was inactive.
In the case of `CC1=C(C)S(=O)(=O)CCS1(=O)=O`, the Potency entry in [1], in experiment [3], in experiment [12], in experiment [13], in [14] and in [15] was “inactive” in each case. Moreover, the Potency entry in experiment [5], in [6], in experiment [7], in experiment [8] and in [11] was “inactive” throughout. Also, the compound was classed as inactive in experiment [4], in experiment [16], in experiment [10] and in experiment [17]. The Potency in experiment [9] was 1.09 µM (active).
Turning to `CCCCOC(=O)COc1ccc(Cl)cc1Cl`, the Potency result in [1], in [2], in experiment [3], in experiment [5], in [6] and in experiment [7] was “inactive” throughout. Moreover, the Potency result in experiment [9] and in [11] was “inactive” in each case. The compound was called inactive in experiment [4], in experiment [16], in [18], in experiment [19], in [10] and in experiment [17].
With `COc1ccc(Cl)cc1C(=O)NCCc1ccc(S(=O)(=O)NC(=O)NC2CCCCC2)cc1`, the Potency entry in experiment [1], in experiment [2], in [3], in experiment [5], in experiment [6] and in experiment [7] was “inactive” in each case. Also, the Potency entry in [8] and in experiment [11] was “inactive” each time. The result in [4], in [16], in [18], in experiment [19], in experiment [10] and in experiment [17] was inactive.
For the compound `Nc1cc([N+](=O)[O-])ccc1O`, the Potency in [1] is 30.6 µM (active) and 60.8 µM (active); in [5], 54.5 µM (active); in [7], 54.5 µM (active); in [9] it was 17.1 µM (active). The Potency entry in experiment [2], in experiment [3], in experiment [6] and in experiment [11] was “inactive” throughout. Moreover, the outcome in experiment [4], in [18], in experiment [20], in [19], in experiment [10] and in experiment [17] was inactive.
On to `NNc1nncc2ccccc12`, for which the compound was called inactive in experiment [4], in experiment [16] and in [10]. Further, the Potency result in experiment [5], in [6] and in experiment [11] was “inactive” throughout. The Potency in experiment [8] is 9.69 µM (active).
For `CN(C)CCC(c1ccccc1)c1ccccn1` (stereo unspecified), the Potency result in [1], in experiment [2], in experiment [3], in experiment [5], in [7] and in experiment [8] was “inactive” throughout. For the same compound, the Potency result in [9] and in experiment [11] was “inactive” each time. In addition, the compound was classed as inactive in experiment [4], in experiment [16], in experiment [19] and in [10].
As for `CCCCCCCCC/C=C/CC1CC(=O)OC1=O` (stereo unspecified), the Potency entry in experiment [1], in [3], in experiment [5] and in experiment [11] was “inactive” throughout. Besides, the compound was classed as inactive in experiment [4], in [16], in [19] and in experiment [10].
`OCCOCCOCCO`: the Potency entry in experiment [1], in [12], in [13], in [14], in experiment [15] and in experiment [5] was “inactive” throughout. Further, the Potency result in [6], in experiment [7], in experiment [9] and in experiment [11] was “inactive” throughout. The outcome in experiment [4], in [16], in experiment [18], in experiment [20], in experiment [19] and in [10] was inactive. Further, the compound was called inactive in [17].
As for `Nc1ccccc1[N+](=O)[O-]`, the Potency result in experiment [1], in experiment [2], in experiment [3], in [5], in experiment [6] and in [7] was “inactive” throughout. The Potency entry in experiment [8], in experiment [9] and in [11] was “inactive” in each case. The compound was classed as inactive in experiment [4], in [16], in [18], in experiment [19] and in experiment [10].
In the case of `CCCSc1ccc2nc(NC(=O)OC)[nH]c2c1`, the Potency was 452 nM (active) in experiment [1]; 4.52 µM (active) and 34.4 µM (active) in experiment [8]; 16.7 µM (active) in [11]. Also, the compound was classed as inactive in [4], in experiment [16], in experiment [19], in experiment [10] and in experiment [17]. Further, the Potency entry in experiment [5], in experiment [6], in [7] and in [9] was “inactive” throughout.
As to `C[C@H]1C[C@H]2[C@@H]3CCC4=CC(=O)C=C[C@]4(C)[C@@]3(F)[C@@H](O)C[C@]2(C)[C@@]1(O)C(=O)CO`, the Potency entry in experiment [1], in experiment [2], in [3], in [5], in [6] and in experiment [7] was “inactive” each time. The Potency entry in experiment [8], in [9] and in experiment [11] was “inactive” throughout. Besides, the compound was classed as inactive in experiment [4], in experiment [16], in [19], in [10] and in experiment [17].
As for `CC(C)(C)[C@@H](O)[C@@H](Cc1ccc(Cl)cc1)n1cncn1`, the Potency entry in experiment [1], in [2], in [3], in experiment [5], in experiment [6] and in [7] was “inactive” in each case. Besides, the Potency result in [9] and in experiment [11] was “inactive” in each case. In addition, the call in experiment [4], in [16], in experiment [18], in experiment [19], in experiment [10] and in experiment [17] was inactive.
`CCCCCCCCCCCCc1ccccc1`: the Potency result in [1], in experiment [5], in experiment [6], in experiment [7], in [8] and in experiment [9] was “inactive” in each case. The Potency result in [11] is “inactive”. In addition, the outcome in [4], in experiment [16], in [18], in [20], in experiment [19] and in experiment [10] was inactive. Further, the outcome in [17] was inactive.
